Assay results as given in PubChem BioAssay AID772 (SRMLSC, 2007).
Out of some 3,300 compounds screened, about 20 (0.6%) were called active.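 Rule for the calls: active = growth inhibition above 90%, meaning viable cell count cut by more than 90% versus vehicle controls; inactive = growth inhibition below 90%.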 The sample as a whole holds a higher share of actives than the screen did.

Assay: HT29 colon tumor cell growth inhibition, primary screen, imaging, high content imaging, 72 h, CellTiter-Glo (AID 772);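 for condensed nuclei: condensed means nuclear area below control median minus 1.5 SD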
Settings: HCS imaging cell count, at 10 µM, stronger effect = higher value; for condensed nuclei: measured here: percent cells with condensed nuclei
[1] = measured here: ATP CellTiter-Glo viability

Compound | growth inhibition | growth inhibition [1] [%] | condensed nuclei [%]
Cc1nc(NCCCO)c(C#N)c2c1COC(C)(C)C2 | 26.3% (inactive) | -0.61 | 5.86
Cc1cc(C(=O)O)c(CSc2ncn[nH]2)o1 | -5.63% (inactive) | -62.3 | 6.05
O=C1c2ccccc2C(=O)C1c1ccc2ccccc2n1 | 18.9% (inactive) | 7.1 | 4.03
N/C(CCN1CCCCC1)=N/O | 20.8% (inactive) | 13.8 | 6.52
Clc1ccc(-n2ncc3c(NCc4cccs4)ncnc32)cc1 | -12.9% (inactive) | -9.82 | 2.28
COc1ccc(C2CC(=O)c3sc(N)nc3C2)cc1 (stereo not given) | 57.6% (inactive) | 22.2 | 1.99
COc1ccc(N2CCN(c3oc(COc4ccc(Cl)cc4)nc3C#N)CC2)cc1 | 92.4% (active) | 87.2 | 23.8
Cc1cc(C)n(Cc2ccc(C(=O)NCCC3=CCCCC3)o2)n1 | -19.5% (inactive) | 3.39 | 3.56
COC(=O)c1ccccc1NC(=O)C1COc2ccccc2O1 (stereo not given) | 16.2% (inactive) | 13.5 | 13.5
CCOc1cccc(-c2nn3c(-c4ccco4)nnc3s2)c1 | 19.2% (inactive) | -9.06 | 6.05
Cc1cc(COc2ccccc2OCCN2CCN(C)CC2)no1 | 4.14% (inactive) | 10.2 | 1.56
C=CCc1cccc(/C=N/n2cnnc2)c1O | 34.7% (inactive) | 20.1 | 13.3
Cn1cc(Cl)nc1C(O)c1ccccc1 (stereo not given) | -111% (inactive) | -43.7 | 2.87
CO[C@H]1C[C@@H]2CC[C@@H](C)[C@@](O)(O2)C(=O)C(=O)N2CCCC[C@H]2C(=O)O[C@H]([C@H](C)C[C@@H]2CC[C@@H](O)[C@H](OC)C2)CC(=O)[C@H](C)C=C(C)[C@@H](O)[C@@H](OC)C(=O)[C@H](C)C[C@H](C)C=CC=CC=C1C | 19.1% (inactive) | -4.98 | 2.81
O=C(O)C(Cc1c[nH]c2ccccc12)NS(=O)(=O)c1cccc2nsnc12 (stereo not given) | 9.77% (inactive) | 1.74 | 1.59
COc1cc2c(C(=O)N3CCN(c4ccccc4)CC3)c(C)oc2cc1Br | -0.57% (inactive) | -11.3 | 5.92
COC(=O)CC1SC(=O)NC1=O (stereo not given) | -1.44% (inactive) | -13 | 4.51
CCc1[nH]c(=O)c(C#N)c2c1CSC(C)(C)C2 | 9.49% (inactive) | -3.16 | 4.45
Cc1cc(C)n(CC2CC(=O)N(c3cc(Cl)cc(Cl)c3)C2=O)n1 (stereo not given) | -36.8% (inactive) | -33.9 | 2.19
Fc1ccc(C2C3=C(Nc4ncnn42)c2ccccc2OC3c2ccncc2)cc1 (stereo not given) | 61.8% (inactive) | 20.5 | 17.7
CCCCCC1CC(CC#CCN2CCOCC2)C(=O)O1 (stereo not given) | -6.01% (inactive) | -22.1 | 3.8
CCCCOC(=O)c1ccc(NC(=O)CSc2nncn2C)cc1 | 11.7% (inactive) | -49.6 | 2.84
O=C(O)c1nsc(Cl)c1Cl | -41.6% (inactive) | -55.8 | 1.81
COC(=O)NC(Nc1sc2c(c1C(N)=O)CCCC2)(C(=O)OC)C(F)(F)F (stereo not given) | -86.9% (inactive) | -40.6 | 3.2
Cc1cc(=O)oc(C)c1C(=O)NCC1CCCO1 (stereo not given) | 13.8% (inactive) | 8.51 | 7.86

Compound | growth inhibition | growth inhibition [1] [%] | condensed nuclei [%]
CCC(NC(=O)Nc1cc(OC)c(OC)c(OC)c1)(C(F)(F)F)C(F)(F)F | 9.36% (inactive) | -14.6 | 2.2
Cn1c(SCC(=O)NCc2ccccc2)nc2ccccc21 | 59.6% (inactive) | 2.57 | 4.29
CN1CCc2nc(SCC(=O)Nc3ccc(Cl)cc3)c(C#N)cc2C1 | 54.4% (inactive) | 55.6 | 17.3
CC1(C)NC(=O)N(CC(O)COc2ccccc2C(=O)Nc2ccccc2)C1=O (stereo not given) | -19.4% (inactive) | -40.4 | 5.25
O=C1CC(c2ccccc2)n2nc(NS(=O)(=O)c3ccccc3)nc2N1 (stereo not given) | 6.12% (inactive) | 25.8 | 5.04
COc1ccc(CNc2oc(COc3ccc(Cl)cc3)nc2C#N)cc1 | 59% (inactive) | 54.4 | 24.8
CC12CCC(C(=O)NCCCN3CCOCC3)(OC1=O)C2(C)C (stereo not given) | -26.1% (inactive) | -11.1 | 1.65
CCCCSc1nc(N)c(C#N)c(-c2cccs2)c1C#N | 95.4% (active) | 86.1 | 41.7
CC1(C)CC(=O)C2=C(C1)OC(N)=C(C#N)C2C1C=CCCC1 (stereo not given) | 59.5% (inactive) | 32.2 | 3.5
CCOC(=O)C1CCN(C(C)=C2C(=O)c3ccccc3C2=O)CC1 | -17.6% (inactive) | -13.6 | 15.2
Cc1cc(=O)oc(C)c1C(=O)NCCC1=CCCCC1 | 26.9% (inactive) | 32.2 | 17.3
CCCCCOc1ccccc1C(=O)NCC(=O)O | -69.1% (inactive) | -28.9 | 1.44
CC1(C)Cc2c(sc3nc(SCC#N)n(C4CCCCC4)c(=O)c23)CO1 | 25.6% (inactive) | 23.5 | 3.8
c1ccc2c(c1)[nH]c1c(N3CCSCC3)ncnc12 | 57.2% (inactive) | 14.5 | 5.16
CC1(C)Cc2c(C#N)c(SCCOc3ccccc3)nc(N3CCOCC3)c2CO1 | -23.3% (inactive) | -59.6 | 0.88
CNc1nc(C)c(C#N)cc1C(C)=O | 82.9% (inactive) | 37.9 | 1.85
O=C(NC1CCS(=O)(=O)C1)N1CCCCC1 (stereo not given) | 28.2% (inactive) | 4.61 | 9.88
CC(C)(C)C1=Nn2c(nnc2-c2ccccn2)SC1 | -24.5% (inactive) | -54.2 | 2.89
O=C(NC1CCCCC1)N1CCSC1=Nc1ccccc1 | 54.8% (inactive) | 12.5 | 9.09
Cc1cc2c(c(=O)n1CC1CCCO1)C(c1ccc3c(c1)OCO3)C(C#N)=C(N)O2 (stereo not given) | -29.9% (inactive) | -39 | 2.84
Cc1nc2ccccn2c(=O)c1CCN1CCC(C(=O)c2ccc(F)cc2)CC1 | 73.8% (inactive) | 86.5 | 24.8
Cc1nnc(C)n1/N=C/c1cccn1C | -26.9% (inactive) | -16.7 | 2.68
CN(C)CC(O)COc1ccc(-c2ccc(C#N)cc2)cc1 (stereo not given) | 90.2% (active) | 86 | 7.89
N#Cc1c(N)nc(SCc2ccccn2)c(C#N)c1-c1cccs1 | 63.2% (inactive) | 42.6 | 5.56
Cc1onc(-c2ccccc2Cl)c1C(=O)N1CCN(c2nc3ccccc3s2)CC1 | 55.9% (inactive) | 62.8 | 7.24

Compound | growth inhibition | growth inhibition [1] [%] | condensed nuclei [%]
Fc1ccc2[nH]c3c(N4CCN(Cc5ccc6c(c5)OCO6)CC4)ncnc3c2c1 | 92% (active) | 96.7 | 24.5
COCCCNC(=O)C(C#N)c1nc2ccccc2nc1N1CCN(Cc2ccccc2)CC1 (stereo not given) | 0% (inactive) | 11.6 | 4.88
CC1(C)CC(=O)C(C=NCC(O)c2ccccc2)=C(O)C1 (stereo not given) | 1.15% (inactive) | -3.71 | 3.13
c1ccc(Cc2nn[nH]n2)cc1 | 14.9% (inactive) | -16.9 | 4.71
O=C(CCC(=O)CCN1CCCCC1)CCN1CCCCC1 | 28.4% (inactive) | 14.4 | 16.4
C=CCOC(=O)C(C#N)c1nc2ccccc2nc1N1CCN(c2ccccc2OCC)CC1 (stereo not given) | -8.05% (inactive) | -23.8 | 3.97
N#Cc1nc(COc2ccc(Br)cc2)oc1N1CCCC1 | 31.9% (inactive) | -4.22 | 13.2
CC(C)N=c1cc2n(-c3ccc(Cl)cc3)c3ccccc3nc-2cc1Nc1ccc(Cl)cc1 | 39.7% (inactive) | 87 | 30.8
CC1(c2ccco2)NC(=O)NC1=O (stereo not given) | 16.9% (inactive) | 7.41 | 12.6
Cc1cc2c(c(=O)o1)C(CC(C)C)C(C#N)=C(N)O2 (stereo not given) | 18.4% (inactive) | -9.11 | 2.71
C=CCn1cnc2c(c1=O)c1nc3ccccc3nc1n2-c1ccc(C)cc1 | 31.2% (inactive) | -2.67 | 2.48
Oc1ccccc1-c1nc(NCCN2CCOCC2)c2ccccc2n1 | 30.6% (inactive) | 94 | 18.9
Cc1ccc(-c2nnc(-c3cccc(Br)c3)o2)cc1 | 20.1% (inactive) | -5.25 | 0
COCCN(CCOC)C(=O)C12CCC(C)(C(=O)C1)C2(C)C (stereo not given) | 31.4% (inactive) | -4.4 | 10.7
CCN(CC)CCCC1(CN)OCCc2ccccc21 (stereo not given) | -50.9% (inactive) | -27.8 | 1.84
Cc1ccc2[nH]c3c(N4CCCCCC4)ncnc3c2c1 | 96.5% (active) | 96 | 39.6
CCOc1cccc(-c2nnc3sc(-c4cc(OC)c(OC)c(OC)c4)nn23)c1 | -44.5% (inactive) | -50.4 | 2.45
CCCCCNC(=O)C(C#N)c1nc2ccccc2nc1N1CC(C)OC(C)C1 (stereo not given) | 31% (inactive) | -14.9 | 8.13
Cn1cc(Br)cc2nc(C(F)(F)F)nc1-2 | 1.5% (inactive) | 19.5 | 22.8
S=C(N=Nc1ccccc1)NNc1ccccc1 | 5.63% (inactive) | 9.94 | 9.9
Fc1ccc2[nH]c3c(N4CCN(C5CCCCC5)CC4)ncnc3c2c1 | 86.8% (inactive) | 96.8 | 43.8
COc1ccc(Cn2c(CCCO)nc3ccccc32)cc1OC | 32.8% (inactive) | 6.64 | 5.26
COc1cccc2c(=O)c(SC(F)(F)C(F)C(F)(F)F)c(C)[nH]c12 (stereo not given) | 94% (active) | 65.5 | 36.9
COc1cccc(OC)c1OCCN1CCN(C(=O)c2ccco2)CC1 | 18.1% (inactive) | 7.71 | 3.57
Cc1nc(Sc2cccn2C)c(C(F)(F)F)c(=O)[nH]1 | 26% (inactive) | -42.6 | 1.74
